In PubChem BioAssay one finds outcome data, which are given here for 40 molecules.

Structures are written as SMILES. Entries with a potency or affinity are not part of this list. Activity calls are given as the source filed them.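 The calls were made as follows: active = a dose-response fit showing signal loss, with half-maximal concentration no higher than twice the top tested dose; inconclusive = flat fit between 30% and 70% signal loss, or poor fit; inactive = the rest.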

This experiment can be described thus: viability loss in HepG2 hepatoma cells – cell-based, cherry-picks, set 2, cytotoxicity control, dose response (AID 687002). Conditions: ATP luminescence (CellTiter-Glo), 48 h; series mostly up to 26 µM. On the technique in general: ATP-based viability assays read luminescence as a measure of living cells.
As to `CCCC#Cc1cnc2c(c1)C(=O)N([C@@H](C)CO)C[C@H](C)[C@H](CN(C)C(=O)Nc1cccc(F)c1)O2`, the molecule was classed as inactive.

Regarding `Cc1nnc(NC(=O)CSc2ncnc3c2cnn3-c2ccccc2C)s1`, the result was inactive.

Turning to `CO[C@H]1CN(C)C(=O)c2ccc(NC(=O)C3CC3)cc2OC[C@@H](C)N(Cc2ccc(F)cc2)C[C@@H]1C`, the outcome was inactive.

On to `CCNC(=O)C[C@@H]1CC[C@H]2[C@@H](COC[C@@H](O)CN2S(=O)(=O)c2ccccc2F)O1`, for which the molecule was classed as inactive.

As to `Cc1ccc(NC(=O)C2(C)CCN2C(=O)C2CCCCC2)cc1C` (stereo not given), the outcome was inactive.

Consider `C[C@H](CO)N1C[C@H](C)[C@@H](CN(C)C(=O)Nc2ccc(F)cc2)Oc2c(NS(=O)(=O)c3ccccc3)cccc2C1=O`, for which the outcome was inactive.

As for `NC(=O)CN(c1ccccc1)S(=O)(=O)c1ccc(F)cc1`, the call was inactive.

Consider `COc1cccc(C#Cc2cnc3c(c2)C(=O)N([C@H](C)CO)C[C@@H](C)[C@@H](CN(C)C(=O)C2CCOCC2)O3)c1`, for which the molecule was classed as inactive.

In the case of `O=C(Cc1cccs1)N1CCN(c2ccc([N+](=O)[O-])cc2)CC1`, the outcome was inactive.

For `O=C(NC[C@H]1[C@@H](c2ccccc2)[C@@H](CO)N1C(=O)C1CCC1)NC1CCCC1`, the molecule was classed as inactive.

Take `CC(=O)c1cccc(NC(=S)NC2CCCCC2)c1`: the molecule was classed as inactive.

On to `CCCNC(=O)C[C@@H]1CC[C@H]2[C@@H](COC[C@H](O)CN2Cc2ccccc2F)O1`, for which the outcome was inactive.

Consider `C[C@@H]1CN([C@H](C)CO)C(=O)c2cc(-c3ccc(F)cc3)cnc2O[C@H]1CN(C)CC1CCCCC1`, for which the molecule was classed as inactive.

Turning to `COc1ccc(S(=O)(=O)Nc2ccc3c(c2)C(=O)N([C@H](C)CO)C[C@@H](C)[C@@H](CN(C)C(=O)Nc2ccccc2)O3)cc1`, the result was inactive.

`O=C(NC(=S)Nc1ccc(CN2CCOCC2)cc1)c1ccc([N+](=O)[O-])cc1`: the result was inactive.

On to `CC(=O)N1[C@@H]2CN(S(=O)(=O)c3ccccc3F)c3ccccc3[C@@H]2[C@@H]1CO`, for which the result was inactive.

Turning to `CC(=O)N1[C@@H]2c3ccc(-c4ccccc4)c(=O)n3C[C@H]1[C@H](CO)[C@H]2C(=O)Nc1ccccc1`, the outcome was inactive.

`CO[C@@H]1CN(C)C(=O)c2cc(NS(=O)(=O)C3CCCCC3)ccc2OC[C@H](C)NC[C@@H]1C`: the molecule was classed as inactive.

Consider `C[C@@H]1CN([C@@H](C)CO)C(=O)c2cc(NS(=O)(=O)c3ccccc3)ccc2O[C@H]1CN(C)C(=O)NC1CCCCC1`, for which the call was inactive.

In the case of `CC(C)NC(=O)Nc1cccc2c1O[C@@H](CN(C)C(=O)Nc1ccccc1)[C@@H](C)CN([C@@H](C)CO)C2=O`, the call was inactive.

As for `O=C(C[C@@H]1CC[C@H]2[C@@H](COC[C@H](O)CN2Cc2ccccc2F)O1)NC1CCC1`, the molecule was called inactive.

With `O=C(C[C@H]1CC[C@H]2[C@@H](COC[C@@H](O)CN2C(=O)Nc2ccc(Cl)cc2)O1)N1CCCCC1`, the result was inactive.

Take `CC(Sc1ncnc2c1cnn2-c1ccccc1)C(=O)Nc1ccc(N2CCOCC2)cc1` (stereo not given): the molecule was called inactive.

As to `C[C@H](CO)N1C[C@H](C)[C@@H](CN(C)C(=O)c2cccc(F)c2)Oc2cc(-c3cncnc3)ccc2S1(=O)=O`, the molecule was called inactive.

As for `C[C@@H]1CN([C@@H](C)CO)S(=O)(=O)c2ccc(C#C[C@@H](C)O)cc2O[C@@H]1CN(C)C(=O)C1CCCCC1`, the molecule was classed as inactive.

With `COc1ccc(C#Cc2ccc3c(c2)O[C@H](CN(C)C(=O)Nc2cccc(OC)c2)[C@H](C)CN([C@@H](C)CO)S3(=O)=O)cc1`, the result was inactive.

Turning to `C[C@@H]1CN([C@@H](C)CO)C(=O)c2cc(NS(=O)(=O)c3cn(C)cn3)ccc2O[C@@H]1CN(C)C(=O)Nc1cccc2ccccc12`, the molecule was called inactive.

In the case of `CC(C)NC(=O)N(C)C[C@@H]1OCCCC[C@H](C)Oc2ccc(NC(=O)c3ccccc3)cc2C(=O)N([C@H](C)CO)C[C@H]1C`, the result was inactive.

With `CNC[C@@H]1OCCCC[C@H](C)Oc2ccc(NC(=O)c3ccccc3)cc2C(=O)N([C@@H](C)CO)C[C@@H]1C`, the molecule was classed as inactive.

Take `N#C[C@@H]1[C@@H](c2ccccc2)[C@@H](CO)N1C(=O)Cc1ccccc1`: the molecule was called inactive.

On to `C[C@H]1CN([C@@H](C)CO)C(=O)Cc2cc(NS(=O)(=O)c3ccc(F)cc3)ccc2O[C@@H]1CN(C)S(=O)(=O)c1ccc(F)cc1`, for which the outcome was inactive.

In the case of `CCCNC(=O)Nc1ccc2c(c1)C(=O)N(C)C[C@H](OC)[C@@H](C)CN(Cc1cccnc1)[C@H](C)CO2`, the molecule was called inactive.

For `C[C@@H]1CCCCO[C@@H](CN(C)S(=O)(=O)c2ccc(F)cc2)[C@@H](C)CN([C@@H](C)CO)C(=O)c2cc(NS(=O)(=O)c3ccc(F)cc3)ccc2O1`, the call was inactive.

As for `COc1ccccc1-c1ccc2c(c1)O[C@@H](CN(C)C(=O)c1cccnc1)[C@H](C)CN([C@@H](C)CO)S2(=O)=O`, the outcome was inactive.

Take `C[C@@H]1CN([C@H](C)CO)C(=O)c2cc(-c3ccc(C#N)cc3)cnc2O[C@@H]1CN(C)C(=O)Nc1ccc(F)cc1`: the call was inactive.

As to `CCCN(C)C[C@@H]1OCCCC[C@H](C)Oc2ccc(NS(=O)(=O)c3ccc(C)cc3)cc2C(=O)N([C@H](C)CO)C[C@@H]1C`, the result was inactive.

As for `CCCNC(=O)N(C)C[C@H]1Oc2ncc(C#CC3CCCCC3)cc2C(=O)N([C@@H](C)CO)C[C@@H]1C`, the result was inactive.

For `O=C(C[C@@H]1CC[C@@H]2[C@H](COC[C@H](O)CN2S(=O)(=O)c2ccc(Oc3ccccc3)cc2)O1)NC1CCC1`, the result was inactive.

For `CO[C@@H]1CN(C)C(=O)c2cc(NS(=O)(=O)c3ccc(C)cc3)ccc2OC[C@@H](C)N(C)C[C@@H]1C`, the call was inactive.

With `CCNC(=O)COc1cccc(C(=O)NCc2ccccc2)c1`, the molecule was classed as inactive.
